Screening results as filed in PubChem.
An excerpt weighted towards active compounds, which were near 3.5% of everything screened.
TEAD-YAP inh: TEAD-YAP interaction inhibition, primary screen, TEAD-YAP interaction inhibitor project, luminescence, HEK-TIYL cells. inhibition, % at 9.12 µM. TEAD-Gal4/YAP UAS-luciferase luminescence. 640,000 tested, 1.4% active. AID 1259422, 2018; in the data active means inhibition above about 32%;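 further: 0% = median of test compound wells and 100% = reference inhibitor wells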
FBW7 activator: FBW7 E3 ligase activators, primary screen, biochemical, AlphaScreen, human; F-box/WD repeat-containing protein 7 (Homo sapiens), Q969H0; AlphaScreen FBW7–phospho-cyclin E peptide binding, activator screen; normalized activity (activation), % at 26.1 µM; 650,000 tested, 0.13% active; AID 1259310, 2017; in the data active means normalized activity above about 1.9%;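 further: purified mutant Fbw7 with reduced substrate affinity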
MITF inh: MITF inhibitors, primary screen, biochemical, AlphaScreen, human. Microphthalmia-associated transcription factor (Homo sapiens), O75030. AID 1259374, 2018. inhibition, % at 2.6 µM. AlphaScreen MITF homodimerization, bead proximity signal. 650,000 tested, 0.91% active; in the data active means inhibition above about 50%;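 further: 0% = vehicle wells with protein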
GPR151 activ: activators of human GPR151, primary screen, cell-based, PathHunter beta-arrestin, luminescence | activation, % at 11.2 µM | G-protein coupled receptor 151 (Homo sapiens), Q8TDV0 | AID 1508602, 2020 | PathHunter beta-arrestin GPR151 cells | 650,000 tested, 1% active; in the data active means activation above about 4.9%;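 further: 0% = median of compound wells and 100% = cells with positive control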
Target sequence (Q8TDV0 whole entry, looked up): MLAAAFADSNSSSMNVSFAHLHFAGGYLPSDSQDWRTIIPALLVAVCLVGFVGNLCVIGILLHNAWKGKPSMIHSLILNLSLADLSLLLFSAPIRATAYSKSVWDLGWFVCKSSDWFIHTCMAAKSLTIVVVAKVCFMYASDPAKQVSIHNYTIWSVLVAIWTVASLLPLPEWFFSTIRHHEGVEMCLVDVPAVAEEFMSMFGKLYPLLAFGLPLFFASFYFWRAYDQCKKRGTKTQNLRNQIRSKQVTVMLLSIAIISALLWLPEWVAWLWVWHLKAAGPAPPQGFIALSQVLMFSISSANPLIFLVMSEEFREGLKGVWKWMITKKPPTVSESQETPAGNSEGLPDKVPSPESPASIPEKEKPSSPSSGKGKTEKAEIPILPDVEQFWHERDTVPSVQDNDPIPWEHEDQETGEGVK
Numbers without * were called inactive.

SMILES	TEAD-YAP inh	FBW7 activator	MITF inh	GPR151 activ
Cc1cc(C(=O)N/N=C/c2ccccc2OC(F)F)c2ccccc2n1	34*	1	8	0
Oc1cccc2ccc(/C=N/Nc3ccc4ccccc4n3)nc12	33*	0	-10	-3
O=c1c(CN2CCc3ccccc3C2)coc2ccccc12	34*	0	31	1
CC(C)(C)c1ccc(-c2nc3ccccc3c(=O)o2)cc1	53*	0	-10	-5
N#Cc1ccsc1NC(=O)c1cccc(Cl)c1Cl	5	0	-1	-2
COc1ccc(SCC(=O)Nc2c3c(nn2C)CCC3)cc1	38*	0	10	1
Cn1ccc(NC(=O)Nc2ccc(F)c(Cl)c2)n1	-26	0	10	-2
CCOc1ccccc1C(=O)Nc1nnc(CCc2ccccc2)s1	34*	0	-5	-2
CC1CCc2c(sc(NC(=O)c3cccs3)c2C(=O)O)C1 (stereo unspecified)	61*	0	1	1
CC(=O)Nc1ccc(Nc2nc(NC3CCC(O)CC3)nc3c2ncn3C(C)C)cc1 (stereo unspecified)	6	0	-3	-3
O=C(O)c1cccc2c1sc1ccccc12	-16	0	4	-1
CCCCOc1ccc(NC(=O)CSc2nnc(C)s2)cc1	15	0	-10	0
O=C(Nc1ccccc1C(=O)N1CCCCC1CCO)c1ccco1 (stereo unspecified)	10	0	-13	-1
O=C1OC(c2cccc(Br)c2)=N/C1=C\c1ccc2c(c1)OCO2	-2	0	-3	-2
CCN(c1ccccc1)S(=O)(=O)c1ccc(OC)c(N)c1	52*	0	-7	-1
NC(=O)c1ccsc1NC(=O)c1ccc2c(c1)CCCC2	58*	0	6	-10
Nc1nccc(-c2ccc3nc(C4COc5ccc(F)cc5C4)[nH]c3c2)n1 (stereo unspecified)	43*	0	2	-1
O=C(CSc1nnc(NC2CCCCC2)s1)Nc1ccc2[nH]c(=O)[nH]c2c1	0	0	-2	1
O=C(CCl)N1CCN(S(=O)(=O)c2ccccc2)CC1	34*	0	11	0
Cc1ccc(NC(=O)c2cnn3c(C(F)(F)F)cc(-c4ccc(C)cc4)nc23)cc1	5	1	3	-2
C=CCOc1c(I)cc(/C=C2/C(=O)N(C)C(=S)N2C)cc1OC	-3	0	5	0
CCOC(=O)CN1C(=O)SC(C2SC(=O)N(CC(=O)OCC)C2=O)C1=O (stereo unspecified)	0	0	2	2
COc1ccc(C(=O)Nc2cc(C)ccc2O)c(OC)c1	-52	0	6	1
COc1cc(CN2CCC3(CCC(CNC(=O)c4cc(C)nn4C)O3)CC2)ccc1O (stereo unspecified)	-1	1	3	1
Cc1ccc(NC(=O)c2cccc(C(=O)Nc3ccc(C)c(C)c3)c2)cc1C	-15	1	24	-1
SMILES	TEAD-YAP inh	FBW7 activator	MITF inh	GPR151 activ
COc1ccc(/C(O)=C2\C(=O)C(=O)N(c3nnc(C)s3)C2c2ccc(C)cc2)cc1 (stereo unspecified)	5	0	-5	1
O=C(NNC(=S)NCC1CCCO1)C(Sc1ccccc1)c1ccccc1 (stereo unspecified)	1	2.2*	2	1
c1ccc(-c2cc(NCc3ccncc3)nc(-c3ccccn3)n2)cc1	37*	-1	19	0
O=C(Cn1c2c(c3ccccc31)CCC2)NC1=NCCS1	77*	0	10	0
O=C(Nc1nc2ccccc2[nH]1)c1ccccc1F	89*	0	3	-9
O=C(/C=C/Nc1ccc(Br)cc1)c1cccs1	41*	0	-4	-2
Oc1ccc(CCNc2nc(NC3CCC(O)CC3)nc3c2ncn3-c2ccsc2)cc1 (stereo unspecified)	48*	0	-4	-2
COc1ccc(NC(=O)/C(C#N)=C/c2ccc(C(C)C)c([N+](=O)[O-])c2)cc1	-6	0	10	4
CN(C)c1ccc(/C=C(\C#N)c2nn(-c3ccccc3)c(N)c2C#N)cc1[N+](=O)[O-]	-4	0	8	2
COc1cc2c(c(OC)c1OC)-c1ccc(OC)c(=O)cc1[C@@H](NC(C)=O)CC2	58*	0	16	-1
COc1ccc(-n2cc3cnnc(-c4ccccc4)c3n2)cc1	1	0	1	-1
Fc1cc(F)c(C2SCCN2C(=S)NCCc2ccccc2)c(F)c1 (stereo unspecified)	0	0	5	1
